Laboratory results taken from PubChem BioAssay (NCATS).
“And” between values parts separate entries of the source, which are not always exact repeats. Equal entries are not always repeated. Records with an inconclusive call do not appear. Some structures have more than one record in an assay (separate samples or runs), and their calls can disagree. The source made the active and inactive calls. Calls follow the shape of the dose curve; as a rule, active = well fitted curve in the direction sought with a large enough effect; inconclusive = small, poorly fitted or top-dose-only effect, or another doubt; inactive = no such curve, though single readings can be large; an effect the other way counts as inactive or inconclusive.

Key:
HEK293 = test: Cytotoxic Profiling of Annotated Libraries Using Quantitative High-Throughput Screening (AID 1296008); conditions: Five cell lines viability, CellTiter-Glo ATP luminescence, 48-72 h; max response: stronger effect = lower value; also: nearly all actives have a fitted effect of over 60% in size
In short: (§1)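 Cytotoxicity was measured as CellTiter-Glo ATP luminescence, read after 10 min at room temperature. Compound treatment of the cells lasted 48 or 72 hr at 37 degrees Celsius in a qHTS format.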

HaCat [1] = test: as above; conditions: Five cell lines viability, CellTiter-Glo ATP luminescence, 48-72 h; max response: stronger effect = lower value
In short: as §1

KB-3-1 = test: as above; conditions: Five cell lines viability, CellTiter-Glo ATP luminescence, 48-72 h; max response: stronger effect = lower value
In short: as §1

NIH3T3 [2] = test: as above; conditions: Five cell lines viability, CellTiter-Glo ATP luminescence, 48-72 h; max response: stronger effect = lower value
In short: as §1

WaGa = test: qHTS assay to identify novel small-molecules to repurpose for Merkel cell carcinoma treatment (AID 1296009); conditions: MCC and control cell lines, CellTiter-Glo viability, 72 h; series mostly up to 46 µM; also: nearly all actives have a fitted effect of over 60% in size
In short: (§2)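 72 hr, 37 degree celsius; NPC 8-pt / MIPE 11-pt dose response; compound pinned in DMSO; CellTiter-Glo, 10 min RT, luminescence; normalized to no-cell and DMSO controls.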

CAOV3 = test: Primary qHTS to identify gynecologic anti-cancer compounds using libraries of approved drugs and bioactive compounds (AID 1345084); conditions: Gynecologic cancer cell panel viability, ATPlite luminescence, 48 h; series mostly up to 57.5 µM; also: nearly all actives have a fitted effect of over 55% in size
In short: (§3)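 Cell viability after 48 h drug treatment, ATPlite luminescence readout; five doses.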

CASKI = test: as above; conditions: Gynecologic cancer cell panel viability, ATPlite luminescence, 48 h; series mostly up to 57.5 µM
In short: as §3

JEG-3 = test: as above; conditions: Gynecologic cancer cell panel viability, ATPlite luminescence, 48 h; series mostly up to 57.5 µM
In short: as §3

MKL-2 = test: qHTS assay to identify novel small-molecules to repurpose for Merkel cell carcinoma treatment (AID 1296009); conditions: MCC and control cell lines, CellTiter-Glo viability, 72 h; series mostly up to 46 µM; also: nearly all actives have a fitted effect of over 60% in size
In short: as §2

C33A = test: Primary qHTS to identify gynecologic anti-cancer compounds using libraries of approved drugs and bioactive compounds (AID 1345084); conditions: Gynecologic cancer cell panel viability, ATPlite luminescence, 48 h; series mostly up to 57.5 µM; also: nearly all actives have a fitted effect of over 55% in size
In short: as §3

HeLa = test: as above; conditions: Gynecologic cancer cell panel viability, ATPlite luminescence, 48 h; series mostly up to 57.5 µM
In short: as §3

Hek293T = test: as above; conditions: Gynecologic cancer cell panel viability, ATPlite luminescence, 48 h, control line for the selectivity index; series mostly up to 57.5 µM
In short: as §3

MCC-13 = test: qHTS assay to identify novel small-molecules to repurpose for Merkel cell carcinoma treatment (AID 1296009); conditions: MCC and control cell lines, CellTiter-Glo viability, 72 h; series mostly up to 46 µM; also: nearly all actives have a fitted effect of over 60% in size
In short: as §2

MCC-26 = test: as above; conditions: MCC and control cell lines, CellTiter-Glo viability, 72 h; series mostly up to 46 µM
In short: as §2

MKL-1 = test: as above; conditions: MCC and control cell lines, CellTiter-Glo viability, 72 h; series mostly up to 46 µM
In short: as §2

UISO = test: as above; conditions: MCC and control cell lines, CellTiter-Glo viability, 72 h; series mostly up to 46 µM
In short: as §2

NIH3T3 [3] = test: as above; conditions: MCC and control cell lines, CellTiter-Glo viability, 72 h; at 44.8 µM (top of the series) unless noted
In short: as §2

Es-2 = test: Primary qHTS to identify gynecologic anti-cancer compounds using libraries of approved drugs and bioactive compounds (AID 1345084); conditions: Gynecologic cancer cell panel viability, ATPlite luminescence, 48 h; series mostly up to 57.5 µM; also: nearly all actives have a fitted effect of over 55% in size
In short: as §3

HACAT [4] = test: qHTS assay to identify novel small-molecules to repurpose for Merkel cell carcinoma treatment (AID 1296009); conditions: MCC and control cell lines, CellTiter-Glo viability, 72 h; series mostly up to 44.8 µM; also: nearly all actives have a fitted effect of over 60% in size
In short: as §2
% is scaled to controls: 0 for no effect and ±100 for the full control effect; potency is read from the fitted curve at half-maximal effect.

CC(=O)Nc1nc(C)c(-c2ccc(Cl)c(S(=O)(=O)NCCO)c2)s1
inactive: Potency (JEG-3)
active: Potency (HEK293) 4.18 µM and 11.6 µM | Potency (HaCat [1]) 6.51 µM | Potency (KB-3-1) 9.35 µM | Potency (NIH3T3 [2]) 3.32 µM and 2.59 µM | Potency (WaGa) 5.9 µM | Potency (CAOV3) 14.1 µM | Potency (CASKI) 12.6 µM

CC(C)(O)c1cc2nc(-c3cnc(N)nc3)nc(N3CCOCC3)c2s1
inactive: Potency (MKL-2)
active: Potency (HEK293) 372 nM and 1.3 µM | Potency (HaCat [1]) 264 nM and 1.64 µM | Potency (NIH3T3 [2]) 0.418 µM | Potency (C33A) 3.55 µM | Potency (HeLa) 3.98 µM | Potency (Hek293T) 2 µM

O=C(O)c1ccc2cc(-c3ccc(O)c(C45CC6CC(CC(C6)C4)C5)c3)ccc2c1
active: Potency (HEK293) 1.87 µM | Potency (NIH3T3 [2]) 1.66 µM | Potency (MCC-13) 2.64 µM | Potency (MCC-26) 2.96 µM | Potency (MKL-1) 2.35 µM | Potency (UISO) 1.18 µM | Potency (WaGa) 2.35 µM
inactive: max response (KB-3-1) 7.83%

Cn1c2ccccc2c2c3c(c4c5ccccc5n(CCC#N)c4c21)CNC3=O
inactive: max response (KB-3-1) 4.23% and -14.5% | max response (NIH3T3 [2]) -14.2% | Potency (C33A) | Potency (CASKI) | Potency (HeLa) | Potency (Hek293T) | Potency (JEG-3)
active: Potency (HEK293) 2.35 µM and 7.31 µM | Potency (NIH3T3 [2]) 10.5 µM | Potency (UISO) 2.09 µM | Potency (WaGa) 6.62 µM

O=C(O)c1ccc2c(c1)nc(Nc1cccc(Cl)c1)c1ccncc12
inactive: max response (KB-3-1) 6.46% | outcome (NIH3T3 [2]) | Potency (MCC-26) | Potency (MKL-1) | outcome (NIH3T3 [3]) | Potency (JEG-3)
active: Potency (HEK293) 10.3 µM | Potency (KB-3-1) 20.6 µM | Potency (MKL-2) 5.26 µM | Potency (UISO) 4.18 µM | Potency (CASKI) 35.5 µM

Nc1ccccc1NC(=O)c1ccc(CNc2nccc(-c3cccnc3)n2)cc1
active: Potency (HEK293) 1.64 µM | Potency (HaCat [1]) 3.72 µM | Potency (KB-3-1) 1.87 µM and 2.06 µM | Potency (MCC-13) 5.26 µM | Potency (MKL-1) 2.35 µM | Potency (MKL-2) 1.48 µM | Potency (UISO) 2.35 µM | Potency (WaGa) 0.418 µM | Potency (C33A) 6.31 µM | Potency (CASKI) 8.91 µM | Potency (Es-2) 4.47 µM | Potency (HeLa) 0.891 µM | Potency (JEG-3) 3.55 µM

CN[C@H]1CCc2cc(OC)c(OC)c(OC)c2-c2ccc(OC)c(=O)cc21
inactive: max response (HaCat [1]) -10.1%
active: Potency (HEK293) 0.0015 µM | Potency (KB-3-1) 3.7 nM and 46.1 nM | Potency (MCC-13) 0.0209 µM

CC(C)c1cc(-c2n[nH]c(=O)n2-c2ccc3c(ccn3C)c2)c(O)cc1O
active: Potency (HEK293) 46.9 nM and 41.1 nM | Potency (HaCat [1]) 0.0651 µM | Potency (NIH3T3 [2]) 105 nM and 116 nM | Potency (MCC-13) 0.132 µM | Potency (UISO) 0.372 µM | Potency (Hek293T) 0.316 µM
inactive: Potency (MKL-2) | Potency (CAOV3) | Potency (HeLa) | Potency (JEG-3)

O=C(Nc1nc2cccc(-c3ccc(CN4CCS(=O)(=O)CC4)cc3)n2n1)C1CC1
active: Potency (HEK293) 10.5 µM and 10.3 µM | Potency (KB-3-1) 8.33 µM
inactive: max response (NIH3T3 [2]) -23.2% | Potency (MCC-13)

Cc1cnc(Nc2ccc(F)cc2Cl)nc1-c1c[nH]c(C(=O)N[C@H](CO)c2cccc(Cl)c2)c1
active: Potency (NIH3T3 [2]) 10.5 µM | Potency (MKL-2) 14.8 µM | Potency (UISO) 2.64 µM | Potency (CASKI) 25.1 µM | Potency (Es-2) 20 µM | Potency (HeLa) 31.6 µM
inactive: max response (HEK293) -111% | max response (HaCat [1]) -129% | Potency (JEG-3)

COc1cccc(-c2ccc(NC(=O)C3=C(C(=O)O)CCC3)c(F)c2)c1
inactive: outcome (HaCat [1]) | max response (KB-3-1) -19.3% | Potency (HACAT [4]) | Potency (MCC-13) | Potency (MCC-26) | Potency (C33A) | Potency (CAOV3) | Potency (CASKI)
active: Potency (HEK293) 7.43 µM and 6.51 µM | Potency (WaGa) 23.5 µM

COc1cc(OC2CCN(C)CC2)ccc1Nc1ncc2c(n1)n(C1CCCC1)c(=O)n2C
active: Potency (HEK293) 3.72 µM | Potency (HaCat [1]) 13.2 µM | Potency (KB-3-1) 4.18 µM | Potency (NIH3T3 [2]) 18.7 µM | Potency (WaGa) 23.5 µM

O=C(c1ccc(Nc2nccc(-c3cc4ccccc4s3)n2)cc1)N1CCC(N2CCCC2)CC1
active: Potency (HEK293) 5.26 µM | Potency (HaCat [1]) 23.5 µM | Potency (KB-3-1) 9.35 µM | Potency (NIH3T3 [2]) 26.4 µM and 23.1 µM | Potency (UISO) 18.7 µM
inactive: Potency (C33A) | Potency (CASKI) | Potency (Es-2) | Potency (HeLa) | Potency (Hek293T) | Potency (JEG-3)
